Rows were chosen to be rich in hits. Some 2.1% of all compounds tested hit in one or more screens of this group.
FUS suppressor – qHTS for Suppressors of FUS Proteinopathy: Primary screen using FUS-linked yeast assay; Potency, µM (series often up to 76.6 µM), hits mostly activators; S. cerevisiae FUS-expressing, growth rescue, OD600, 24 h; actives 0.24% (n = 390,000); note: nearly all actives have a fitted effect of over 55% in size
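Yeast expressing FUS under galactose induction, OD 0.005 in 2% galactose medium; compounds in a dilution series, 24 h at 30C. Growth rescue by absorbance at 600 nm; CP55940 positive control, DMSO negative.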
aSyn rescue – qHTS of alpha-syn Inhibitors; actives 0.14% (n = 370,000); Potency, µM (highest dose often 46.1 µM), hits mostly activators; Yeast expressing alpha-synuclein, growth rescue, BacTiter-Glo, 24 h; AID 652106, 2013; note: nearly all actives have a fitted effect of over 65% in size
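Galactose-induced alpha-syn yeast (OD600=0.02, raffinose-pregrown) + pinned cpd, 24 hr, 30 deg C; growth by BacTiter-Glo luminescence. Growth restoration scores as activation.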
TDP43 rescue – qHTS of TDP-43 Inhibitors. actives 1.8% (n = 410,000). Potency, µM (highest dose often 46.1 µM), actives largely listed as activators. TDP-43 expressing yeast growth rescue, BacTiter-Glo, 24 h; note: nearly all actives have a fitted effect of over 50% in size
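Yeast cells expressing TDP-43 under galactose induction are exposed to compounds for 24 hr at 30 deg C. BacTiter-Glo luminescence measures growth, so protective compounds score as activators.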
Abeta yeast res – qHTS for compounds that reverse cellular toxicity of Amyloid beta (A-beta) peptide in yeast: Primary Screen. yeast expressing A-beta42, growth rescue, OD600, 48 h; response scale: 0% DMSO, 100% iron-clioquinol control. Potency, µM (titrated, usually from 46.1 µM), hits mostly activators. actives 0.063% (n = 410,000). AID 1347071, 2019; note: nearly all actives have a fitted effect of over 55% in size
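Growth rescue measured by 600 nm absorbance after 48 h yeast culture at 30 C with compound. Values normalized between DMSO and an equimolar ferric chloride plus clioquinol control.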
Each line names hits and unclear results; the compound was inactive in the other large screens. Calls come from the whole dose curve; as a rule, active = well fitted curve in the direction sought with a large enough effect; inconclusive = small, poorly fitted or top-dose-only effect, or another doubt; inactive = no such curve, though single readings can be large; an effect the other way counts as inactive or inconclusive.

CCCNc1nc(Nc2ccc(C)cc2)nc(N2CCCC2)n1	TDP43 rescue 11µM
COc1ccc2oc(-c3ccccc3)c(C(N)=O)c2c1	TDP43 rescue 13µM
Cc1cc(C)c(NC(=O)CNC(=O)COC(=O)Cc2cccs2)c(C)c1	TDP43 rescue 11µM
Cc1ccnc(Sc2ncccc2[N+](=O)[O-])n1	none
CC(C)C1OC2c3cccc4cccc(c34)C2N1c1ccccc1 (configuration not stated)	TDP43 rescue 12.6µM
Cn1cccc1CNC(=O)Nc1ccccc1	FUS suppressor 22µM
CSc1nnc(-c2cccs2)n1C	none
Cc1ccccc1CNC(=O)C1C2C=CC3(CN(Cc4ccccc4)C(=O)C13)O2 (configuration not stated)	none (no result: aSyn rescue, TDP43 rescue, Abeta yeast res)
CCCN1C(=O)c2ccccc2NC1c1ccc(OC)c(COc2ccc([N+](=O)[O-])c(C)c2)c1 (configuration not stated)	none (no result: FUS suppressor, TDP43 rescue, Abeta yeast res)
N#C/C(=C\c1ccc(F)c(Br)c1)C(=O)NC1CC1	aSyn rescue inconclusive, TDP43 rescue inconclusive, Abeta yeast res inconclusive
COc1ccc(N2CCN(c3cnc4ccccc4n3)CC2)cc1	none
CCCC(=O)Oc1c(Sc2ccc(Cl)cc2)c(C)nn1-c1ccccc1	none (no result: aSyn rescue)
O=C(Nc1ccccc1Cl)C1C(c2ccccc2)C1(Cl)Cl (configuration not stated)	TDP43 rescue 12.6µM
COc1ccccc1-c1noc2ncnc(Nc3cccc(C)c3C)c12	TDP43 rescue 18µM
CC(=O)N(C)c1ccc(NC(=S)NC(=O)/C=C/c2ccco2)cc1	FUS suppressor 35.5µM
Cc1csc2c(N3CCN(C(=S)Nc4ccc(C(F)(F)F)cc4)CC3)ncnc12	none
COc1ccc(-c2cc(C(=O)O)sc2C)cc1	TDP43 rescue 22µM
CCCCCCCCN1C(=O)[C@H](CC(=O)NCc2ccc(OC)c(OC)c2)C[C@@]2(C(=O)OC)CC(C)(C)CC=C12	FUS suppressor inconclusive, aSyn rescue inconclusive, TDP43 rescue 22µM
Cc1cc(C(=O)CSc2ncnc3ccccc23)c(C)n1C1CC1	none (no result: FUS suppressor)
Cc1ccc(CSc2nnc(-c3ccc(NC(=O)CCc4ccccc4)cc3)n2C)cc1	none (no result: FUS suppressor, TDP43 rescue, Abeta yeast res)
O=C(c1cnn(-c2ccc(F)cc2)c1-n1cccc1)N1CCN(c2ccccc2)CC1	TDP43 rescue 14µM
Cc1c(C(=O)N(C)c2cccc(C(F)(F)F)c2)sc2nc3n(c(=O)c12)CCCCC3	TDP43 rescue inconclusive (no result: aSyn rescue)
CCCC#Cc1ccc(CC[C@H]2O[C@H]3CC[C@H](CO)O[C@H]3C[C@H]2NC(=O)CN2CCOCC2)cc1	none (no result: aSyn rescue, TDP43 rescue, Abeta yeast res)
COC(=O)c1sc(=S)sc1C(=O)OC	aSyn rescue inconclusive, TDP43 rescue 13µM
COc1ccc(-c2cc3c(c4c2ccn4C)C2CCC3C2)cc1 (configuration not stated)	TDP43 rescue 35µM
O=C(CCNS(=O)(=O)c1ccccc1)OCc1ccc([N+](=O)[O-])cc1	none
O=C(CCCOC(=O)c1ccc(O)cc1O)c1ccc(F)cc1	none
O=C(O)c1cccc(N/N=C/c2ccc(F)c(F)c2)c1	TDP43 rescue 25µM
O=C(O)c1cccc(-c2ccc3c(c2)OCO3)c1	TDP43 rescue 12.6µM
CC(C)CCNC(=O)C1COC(O)(C(Cc2ccccc2)NC(=O)[C@@H](NC(=O)OCc2ccccc2)C(C)C)CN1 (some centres not stated)	none (no result: aSyn rescue, TDP43 rescue, Abeta yeast res)
O=C(O)CC1(CC(=O)Nc2ccc(Oc3cccc(C(F)(F)F)c3)nc2)CCCC1	none
COc1ccccc1NC(=O)Cn1c(=O)n(-c2ccc(C)cc2)c(=O)c2c1cnn2C	none (no result: aSyn rescue)
CCC(C)NC(=O)c1sc2nc(C)c(C(=O)Nc3ccc(Cl)cc3)c(-c3ccc(Br)cc3)c2c1N (configuration not stated)	FUS suppressor inconclusive (no result: aSyn rescue)
Cc1cccc(-c2nnc(C3CCN(S(=O)(=O)c4cccc(Cl)c4)CC3)o2)c1	FUS suppressor inconclusive, TDP43 rescue 16µM (no result: aSyn rescue)
Cn1c(C(=O)NCc2cccc(F)c2)cc2cc(S(=O)(=O)N3CCCCC3)ccc21	none (no result: aSyn rescue)
COc1cccc(CNC(=O)Cn2c(-c3ccccc3)cc(C(C)=O)c2C)c1	none (no result: aSyn rescue, TDP43 rescue, Abeta yeast res)
O=c1c2c(-c3ccc(Cl)cc3)csc2nc2n1CCC2	TDP43 rescue 14.1µM (no result: FUS suppressor)
Cc1c[nH]c2cccc(-c3cc4ccccc4o3)c12	none (no result: aSyn rescue, TDP43 rescue, Abeta yeast res)
C=CCN1C(=O)[C@@H](CC(=O)NCCc2ccccc2OC)[C@]2(C(=O)OC)CCCCC=C12	none (no result: aSyn rescue, TDP43 rescue, Abeta yeast res)
CCOC(=O)C1=C(Nc2ccc(Cl)cc2)OCC1=O	TDP43 rescue 11.2µM
Cc1cc(C2=CC(=O)C[C@H](c3ccc(F)cc3)C2)ccc1F	TDP43 rescue 22µM
Cc1ccc(Nc2c(-c3ccc(C)o3)nc3ccccn23)cc1	none (no result: FUS suppressor, TDP43 rescue, Abeta yeast res)
Cc1ccnc(Nc2nc(-c3c(C)nc4sccn34)cs2)c1	TDP43 rescue 7.1µM (no result: aSyn rescue)
O=C(Oc1c(Cl)cc(Cl)c2ccccc12)N1CCCC1	TDP43 rescue 13µM
CC(C)(O)CCc1c(-c2ccc(O)cc2O)oc2c3c(cc(O)c2c1=O)OC(C)(C)C=C3	FUS suppressor inconclusive, TDP43 rescue 13µM
N#CC1c2ccccc2-c2ccccc2N1C(=O)c1ccccc1 (configuration not stated)	aSyn rescue 22µM, TDP43 rescue 28µM
Cc1cc(Br)cn2c(Cc3ccccc3)c(-c3ccco3)nc12	TDP43 rescue 11µM
COc1ccc(C(=O)OCn2nnc3ccccc3c2=O)cc1	aSyn rescue inconclusive, TDP43 rescue 18µM
OC(c1ccccc1)(c1ccccc1)C1CCN(CCCNc2ccccc2F)CC1	none (no result: aSyn rescue, TDP43 rescue, Abeta yeast res)
Cc1cc(NC(=O)c2ccoc2C)ccc1Br	TDP43 rescue 11µM
CC(C)N(C(=O)c1ccccc1-c1ccccc1)C(C)C	aSyn rescue 20µM
Cc1ccccc1NC(=O)c1ccccc1-c1ccccc1	none
CN1CCC2(CC1)N=C(c1ccc(F)cc1)C(=S)N2C(=O)c1ccc(C(C)(C)C)cc1	TDP43 rescue 20µM
Cc1cc(C(=O)CSc2nc3ccccc3o2)c(C)n1C1CC1	TDP43 rescue 22.4µM
N/C(=N\OC(=O)CCCc1ccccc1)c1ccc([N+](=O)[O-])cc1	TDP43 rescue 22.4µM (no result: FUS suppressor)
CCOC(=O)c1[nH]c(C)c(C(=O)N2CCc3c([nH]c4ccccc34)C2c2ccccn2)c1C (configuration not stated)	none
CCN1CCCCC(NC(=O)c2ccc(C)cc2)C1=O (configuration not stated)	none (no result: aSyn rescue, TDP43 rescue, Abeta yeast res)
O=C(c1ccc2c(c1)N(Cc1ccc(Cl)cc1)C(=O)c1ccccc1S2(=O)=O)N1CCc2ccccc21	FUS suppressor 7.9µM (no result: aSyn rescue)
COc1ccc(NC(=O)CC2(CC(=O)O)CCCC2)cn1	TDP43 rescue 13µM
O=C(CN1CCN(Cc2ccccc2Cl)CC1)N/N=C\c1ccccc1F	none (no result: aSyn rescue, TDP43 rescue, Abeta yeast res)
CNCc1nc(-c2ccc[nH]2)c2cc(Cl)ccc2n1	none (no result: FUS suppressor, TDP43 rescue, Abeta yeast res)
COc1ccc(NC(=O)c2cc(-c3cc(Cl)ccc3C)n[nH]2)cc1OC	TDP43 rescue 20µM
O=C(Nc1ccccn1)c1ccc(COc2ccccc2Cl)o1	TDP43 rescue 22µM
COc1ccc(Cc2c(-c3ccco3)nc3ccc(Cl)cn23)c(C)c1	TDP43 rescue 22.4µM
CCOc1ccc(CC(=O)NCCS(=O)(=O)N2CCN(c3ccccc3OC)CC2)cc1	none (no result: aSyn rescue)
COc1ccc(Cc2c(-c3ccccc3)nc3ccc(Cl)cn23)c(C)c1	none
